Laboratory results reported in PubChem BioAssay (NCATS).
Results filed as inconclusive are left out. Entries that show only a call come without a potency. Activity calls are given as the source filed them. Calls come from the whole dose curve; as a rule, active = well fitted cell-killing curve with a large enough effect; inconclusive = small, poorly fitted or top-dose-only effect; inactive = flat fitted curve, though single readings scatter.

assay: Cell Viability - LYMP2-009 (AID 968); conditions: LYMP2-009 lymphoblastoid cell viability; series mostly up to 92.2 µM;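 note: cells exposed to compound for 24 h at 37 °C; nearly all actives have a fitted effect of over 55% in size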
Description: NIH Chemical Genomics Center [NCGC]
NIH Molecular Libraries Screening Centers Network [MLSCN]
National Institutes of Environmental Health Sciences [NIEHS]
National Toxicology Program [NTP]
We have developed a 1536-well cell-based assay for quantitative high throughput screening (qHTS) against a number of cell lines to determine in vitro cytotoxicity of small molecules. This particular assay uses a human lymphoblastoid cell line (LYMP2-009) purchased from Coriell Institute for Medical Research.
NCGC Assay Protocol Summary:
The CellTiter-Glo luminescent cell viability assay (Promega) is a homogeneous method to measure the number of viable cells in culture. The end point readout of this assay is based on quantitation of intracellular ATP, an indicator of metabolic activity, using the luciferase reaction. Luciferase catalyzes the oxidation of beetle Luciferin to oxyluciferin and light in the presence of ATP. The luminescent signal is proportional to amount of ATP present.
Using the CellTiter-Glo luminescent cell viability assay, the amount of cellular ATP was measured in the lymphoblastoid cell line with complete culture medium following compound treatment for 24 hours. The assay was performed in opaque white Kalypsys 1536-well plates. In the screen, tetraoctylammonium bromide was used as positive control. Library compounds were measured for their ability to cause acute toxicity in the cell line, as reflected by a decrease in intracellular ATP levels, in a concentration-dependent manner. […] AC50 values were determined from concentration-response data modeled with the standard Hill equation.
qHTS protocol for CellTiter Glo lymphoblastoid cellular assay
[Step] [Parameter] [Value] [Description]
1. Reagent; 5 uL; 2500 lymphoblastoid cells/well
2. Time; 5 hr; 37 C incubation
4. Controls; 23 nL; Tetraoctylammonium bromide 6.4pM to 92 uM
5. Time; 24 hr; 37 C incubation
6. Reagent; 5 uL; CellTiter Glo reagent
7. Time; 30 min; Room Temperature
8. Detection; Luminescence; Viewlux plate reader
Keywords: cell viability, cytotoxicity, lymphoblastoid cell line, luminescence, NTPHTS, NTPHTS_NCGC, NIEHS, DSSTox, MLSMR, MLSCN, NIH Roadmap, qHTS, NCGC
Potency is the fitted concentration of half-maximal effect.

SMILES	Potency
CCC(C)O (stereo not given)	inactive
c1ccc(Nc2ccccc2)cc1	inactive
CC(O)CC(C)O (stereo not given)	inactive
O=c1[nH][nH]c(=O)c2cc([N+](=O)[O-])ccc12	inactive
CC(=O)CCc1ccccc1	inactive
NC=O	inactive
CCCCCCCCN	inactive
CC(C)N=C=NC(C)C	inactive
CCOCC(=O)O	inactive
C=Cc1ccccc1C=C	inactive
CCCCC(C=O)CC (stereo not given)	inactive
Nc1cccc(C(F)(F)F)c1	inactive
CCOC(=O)C(C)C(C)=O (stereo not given)	inactive
ICCc1ccccc1	inactive
CCCCC/C=C/C=C/C=O	39.8 µM (active)
Cc1ccc(C)cc1	inactive
CCNc1cc(O)ccc1C	inactive
NC(N)=S	inactive
Nc1ccccc1[N+](=O)[O-]	inactive
Cc1cc(C)c(N)cc1C	inactive

SMILES	Potency
Nc1cccc(O)c1	inactive
NC(=O)/N=N/C(N)=O	inactive
CC(C)(C)c1ccc(OCC2CO2)cc1 (stereo not given)	inactive
COc1cccc(N)c1	inactive
CNC(=O)N(c1ccccc1)c1ccccc1	inactive
CC(=O)c1nccs1	inactive
FC(F)(F)c1cccc(Cl)c1	inactive
Cc1ccccc1C#N	inactive
C=CCCC	inactive
Cc1ccc([N+](=O)[O-])c(N)c1	inactive
ClCCl	inactive
CC(=O)c1cccc([N+](=O)[O-])c1	inactive
O=Cc1cccc(Br)c1	inactive
ON=C1CCCCC1	inactive
Cc1c(N)cccc1N	inactive
C1CCOC1	inactive
O=C1OC(=O)c2cc([N+](=O)[O-])ccc21	inactive
COC(=O)CS	inactive
O=C1CCC(=O)O1	inactive
N#CCc1ccccc1[N+](=O)[O-]	inactive
